DAX1 inh-1 – NR0B1 (DAX1) inhibition; AID 504766; HEK293 Gal4-DAX1 luciferase reporter, luminescence; inhibition, % at 6.75 µM; P51843; hit rate 0.99% among 340,000;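 active = inhibition above the mean over all tested compounds plus 3 SD, cut at about 4.2% in these data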;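 also: 0% = DAX1-transfected cells with DMSO and 100% = empty-vector control cells with DMSO; inhibition shows as a rise in luminescence from relieved DAX1 repression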
Target sequence (P51843 207-470 limits assumed): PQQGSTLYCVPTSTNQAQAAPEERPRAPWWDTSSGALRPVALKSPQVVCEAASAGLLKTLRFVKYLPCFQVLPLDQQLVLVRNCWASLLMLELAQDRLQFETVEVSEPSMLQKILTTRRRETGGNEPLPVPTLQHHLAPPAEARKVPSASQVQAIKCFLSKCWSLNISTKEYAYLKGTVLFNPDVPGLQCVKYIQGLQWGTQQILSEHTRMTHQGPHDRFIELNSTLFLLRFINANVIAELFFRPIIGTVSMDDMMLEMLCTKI
hcDAF-12 act – activators of H. contortus DAF-12 nuclear receptor; hit rate 1.4% among 370,000; HEK293 hcDAF-12 lit1-tk-luc reporter, luminescence; 0% DMSO, 100% Δ7-dafachronic acid; activation, % at 6.8 µM; AID 652067;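 active = activation above the mean of all tested compounds plus 3 SD, cut at about 5.5% in these data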;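 also: 100% = response to 3 µM Δ7-dafachronic acid high control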
ssDAF12 agonist – activators of S. stercoralis DAF-12 nuclear receptor; activation, % at 6.8 µM; HEK293 ssDAF-12/GRIP1 lit1-tk-luc reporter, luminescence; % of 3 µM dafachronic acid response; hit rate 1% among 370,000; AID 652126;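 active = activation above the mean over all tested compounds plus 3 SD, cut at about 0.9% in these data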;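 also: 0% = DMSO-only wells and 100% = 3 µM delta7-dafachronic acid wells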
DAX1 inh-2 – inhibitors of DAX1 repression of SF-1 activated StAR promoter; HEK293T StAR-luciferase reporter, SF-1/DAX-1 repression relief; inhibition, % at 6.8 µM; hit rate 1.1% among 370,000;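 active = inhibition above the mean over all tested compounds plus 3 SD, cut at about 3.6% in these data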;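 also: 0% = DAX-1 cells with DMSO and 100% = cells lacking DAX-1 with DMSO; higher inhibition means more luminescence from relief of DAX-1 repression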
hgDAF12 agonist – agonists of H. glycines DAF-12 nuclear receptor; HEK293 GAL4-hgDAF12 UAS-luciferase reporter, agonist luminescence; normalized to butyrate control; AID 687014; activation, % at 6.8 µM; hit rate 1.8% among 370,000;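 active = activation above a cutoff set at the mean of all screened compounds plus 3 SD, cut at about 10% in these data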;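 also: 0% = DMSO wells and 100% = sodium butyrate wells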
SMARCA2 act – SMARCA2 function activation, primary screen. MG213 cells, MMTV-luciferase reporter, dexamethasone, overnight. activation, % at 9.1 µM. hit rate 1% among 370,000; in the data active = activation above about 7.8%;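 also: 0% = vehicle wells and 100% = reference activator wells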
* marks the source's active call; other numbers are inactive results; · = no result shown. Most compounds without a hit are left out; they make up all but 4.8% or so of the library.

SMILES	DAX1 inh-1	hcDAF-12 act	ssDAF12 agonist	DAX1 inh-2	hgDAF12 agonist	SMARCA2 act
COc1ccc2nc(NC(=O)CN3CCOCC3)sc2c1	1	1	-1	0	11*	0
COC(=O)Nc1nnc(/C=C/c2ccc(OC)cc2)s1	2	3	0	1	8	4
COc1ccc(C2CC(c3c(O)cc(C)oc3=O)=NCCS2)c(OC)c1 (centres undefined)	0	·	·	·	·	·
Cc1ccc(C(=O)N/C(=C\c2ccco2)C(=O)NCc2cccnc2)cc1	3	-2	-1	0	-1	8.0*
CCn1cnc2cc(NC(=O)c3cccs3)ccc21	1	3	-1	3.9*	7	-3
C=CCn1c(O)c(N=NC(=S)Nc2ccc(OC)cc2)c2ccccc21	0	3	-1	-1	0	-2
Fc1ccc(-c2nnc(CSc3nnc4ccccn34)o2)cc1	0	3	-1	1	7	3
O=C(N/N=C/c1c(Cl)cccc1Cl)c1cccc(F)c1	0	·	·	·	·	·
COc1cccc(NC(=O)Nc2ccccc2Br)c1	2	-2	-1	1	11*	3
CC(C)NC(=O)c1nc2ccccc2s1	-1	3	3.2*	0	1	2
CC1CCCN(CCCNC(=O)c2cn(C)c3ccc(S(=O)(=O)N(C)C4CCCCC4)cc3c2=O)C1 (centres undefined)	0	-2	-1	1	0	-1
O=C(Cn1cnc2ccccc2c1=O)N1CCN(S(=O)(=O)c2ccc(F)cc2)CC1	0	1	-1	3.6*	-1	-3
Cc1ccc(C(=O)C(C)[n+]2cccc(C(N)=O)c2)cc1 (centres undefined)	7.1*	-1	-1	0	-3	-3
CCN(CC)c1ccc(C=NCCc2ccc(S(N)(=O)=O)cc2)cc1	0	4	1.0*	-1	-2	-4
Cc1ccc(C)c(CN2CCC(CNC(=O)Nc3ccc(Cl)cc3)CC2)c1	6.2*	-1	-1	0	1	1
Cc1c2ccncc2cc2c1[nH]c1ccccc12	-2	4	-1	-3	11*	3
COc1ccc(S(=O)(=O)N2CCCCCC2)cc1NC(=O)CN1C(=O)NC(C)(c2ccccc2)C1=O (centres undefined)	-2	-2	-1	-2	-1	-1
O=C(C1CCC(Cn2c(=S)[nH]c3ccccc3c2=O)CC1)N1CCOCC1 (centres undefined)	5.7*	0	-2	-1	-2	-2
Cc1ccc(NC(=O)c2noc3c2CCc2ccccc2-3)cc1	0	3	0	1	9	0
COc1ccc(-c2nnnn2C(C)C)cc1S(=O)(=O)Nc1ccccc1	-1	-3	-1	0	-3	-4
COC(=O)c1cccc(Nc2ccc([N+](=O)[O-])cn2)c1	0	4	-2	-1	6	4
CCCCn1c(O)c2n(c1=O)Cc1ccccc1N=C2c1ccc(OC)cc1	·	5.6*	0	-1	4	2
CCOC(=O)c1[nH]c2ccccc2c1NC(=O)c1ccc(Br)o1	-2	1	-2	-1	-4	-4
COc1ccc(NC(=S)N2CCC(c3ccccc3)C2)cc1 (centres undefined)	1	4	0	2	12*	6
O=C(c1cc(-c2ccccc2O)on1)N1CCOCC1	3	0	-1	1	9	3
CC(=O)Nc1ccc(-c2ccnc3c2CC(C(=O)NCC2CC2)O3)cc1 (centres undefined)	·	0	-1	1	-1	1
c1ccc(Nc2nc(-c3ccncc3)cs2)cc1	0	3	-1	1	11*	6

Source: PubChem
